Compound activity: PubChem BioAssay, National Center for Advancing Translational Sciences (NCATS)
Most compounds without a hit are left out; they make up all but 6.1% or so of the library.
Tau fil binding = qHTS Assay for Tau Filament Binding. recombinant tau filaments, thioflavin S fluorescence, 15 h; filaments grown with octadecylsulfate alongside compound. Potency, µM (highest dose often 57.1 µM). hit rate 2% among 71,000. AID 596, 2007;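 also: actives lower thioflavin S fluorescence by blocking filaments or displacing dye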
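Tau 2 uM in ThS buffer dispensed; compound added; 60 uM ODS added (finals 1 uM tau, 30 uM ODS); 15 h 37 C; fluor ex450/em510.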
ALOX15 inhib = qHTS Assay for Inhibitors of 15-hLO (15-human lipoxygenase); Polyunsaturated fatty acid lipoxygenase ALOX15 (Homo sapiens), P16050; purified 15hLO-1, xylenol orange hydroperoxide absorbance; Potency, µM (series often up to 57.1 µM), most hits filed as inhibitors; hit rate 1.4% among 74,000; AID 887, 2007; also: nearly all actives have a fitted effect of over 55% in size
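Purified human 15hLO-1 (40 nM) in 25 mM Hepes pH 7.5, 0.01% Triton X-100, preincubated 15 min RT with compound, then 50 uM arachidonic acid for 6 min. Hydroperoxide read by ferrous/xylenol orange, 30 min; 573/405 nm absorbance ratio gave progress.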
PK Bst = Pyruvate Kinase; Potency, µM; hit rate 1.2% among 51,000; purified pyruvate kinase, luminescence ATP production; ribose 5-phosphate activator present at AC10; AID 361, 2006; in the data active = potency below about 11 µM; inconclusive = mostly about 12 µM to 25 µM;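 the screen sought inhibitors and activators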
ERK AVP inh = qHTS Assay for Inhibitors of the ERK Signaling Pathway using a Homogeneous Screening Assay | HEK293-V1b, vasopressin-stimulated pERK AlphaScreen | hit rate 0.99% among 72,000 | AID 995, 2007 | Potency, µM (series often up to 57.5 µM), most hits filed as inhibitors; also: nearly all actives have a fitted effect of over 55% in size
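Phosphorylated ERK1/2 detected via AlphaScreen bead proximity in lysates of V1b-expressing HEK293 cells given 25 nM vasopressin for 5 min after 30 min compound exposure (37 °C). AC50 from Hill equation; basal DMSO 0%, vasopressin 100%.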
Hsp90 Hop PPI = qHTS Assay for Disrupters of an Hsp90 Co-Chaperone Interaction; Hsp90 C-terminal peptide / TPR2A (Hop) interaction, human; AlphaScreen TPR2A-His6 binding biotin-Hsp90 C-terminal peptide; Potency, µM (titrated, usually from 57 µM); hit rate 0.44% among 71,000; active = well fitted curve in either direction with a large enough effect; inconclusive = small, poorly fitted or top-dose-only effect, or another doubt
Luciferase inh = qHTS Assay for Inhibitors of Firefly Luciferase; AID 411, 2009; Potency, µM (doses to about 57.1 µM), most hits filed as inhibitors; purified firefly luciferase, luminescence, 8 min; Luciferin 4-monooxygenase (Photinus pyralis), P08659; hit rate 2.2% among 72,000; also: nearly all actives have a fitted effect of over 40% in size
Target sequence (P08659 whole entry, looked up): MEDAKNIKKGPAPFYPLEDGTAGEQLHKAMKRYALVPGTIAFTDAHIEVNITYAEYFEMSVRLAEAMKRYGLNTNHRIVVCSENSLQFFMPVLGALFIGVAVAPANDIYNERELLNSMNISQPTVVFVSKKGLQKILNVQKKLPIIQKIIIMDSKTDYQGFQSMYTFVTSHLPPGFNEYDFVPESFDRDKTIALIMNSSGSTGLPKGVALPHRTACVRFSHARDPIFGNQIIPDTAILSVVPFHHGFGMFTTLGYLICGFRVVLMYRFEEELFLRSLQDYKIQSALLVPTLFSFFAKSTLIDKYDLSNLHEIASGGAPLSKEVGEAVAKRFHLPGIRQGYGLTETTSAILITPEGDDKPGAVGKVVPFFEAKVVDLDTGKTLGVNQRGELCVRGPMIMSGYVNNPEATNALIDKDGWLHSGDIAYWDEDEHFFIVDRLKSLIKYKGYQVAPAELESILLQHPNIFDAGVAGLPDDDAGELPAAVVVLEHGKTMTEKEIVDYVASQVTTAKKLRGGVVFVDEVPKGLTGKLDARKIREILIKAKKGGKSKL
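Substrate buffer containing 10 uM ATP (pH 7.2 imidazole, Mg2+, KCl, detergent, BSA) is dispensed, compound pinned in, then luciferase/luciferin detector mix added. After 8 min at ambient temperature, light output is measured.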
Of the large screens only hits and unclear results are named; the others gave an inactive call. Unless noted, calls follow the shape of the dose curve; as a rule, active = well fitted curve in the direction sought with a large enough effect; inconclusive = small, poorly fitted or top-dose-only effect, or another doubt; inactive = no such curve, though single readings can be large; an effect the other way counts as inactive or inconclusive.

CCOC(=O)c1ccc(N2CSC3=C(C#N)C(c4cccs4)CC(=O)N3C2)cc1 (stereo not given)	ALOX15 inhib 13µM (no result: PK Bst)
FC(F)(F)c1cnc2c(c1)Nc1ccccc1S2	none (no result: PK Bst)
O=C(c1cccs1)N1CCC(c2ccccc2)C1 (stereo not given)	Luciferase inh 13µM (no result: PK Bst)
COc1cccc(-n2nnc3c(=O)n(Cc4c(F)cccc4Cl)cnc32)c1	none (no result: PK Bst)
Cc1c(N=Cc2c(O)n(Cc3ccco3)c(=O)c3ccccc23)c(=O)n(-c2ccccc2)n1C	none
O=C(Nc1ccc(Cl)cc1)Nc1ccccc1C(=O)NCc1ccco1	ERK AVP inh inconclusive, Luciferase inh 7.9µM (no result: PK Bst)
O=C(NCCN1CCc2ccccc2C1)Nc1ccc(F)cc1	none (no result: PK Bst)
c1ccc(-c2nc3ccccc3c3nncn23)cc1	none (no result: PK Bst)
Cc1cccc(-n2ncc3c(NCCCn4ccnc4)ncnc32)c1	none (no result: PK Bst, ERK AVP inh)
CCOc1ccc2nc(N3CCC(C(=O)N4CCN(C5CCCCC5)CC4)CC3)sc2c1	Luciferase inh 16µM (no result: PK Bst)
Cc1ccc(C(=O)Cn2nnc(-c3ccccc3-n3cnnn3)n2)cc1	PK Bst 4.7, Hsp90 Hop PPI inconclusive
O=C(COC(=O)c1cnccn1)c1ccc2c(c1)CCCC2	Luciferase inh 20µM (no result: PK Bst)
CCc1ccc(NS(=O)(=O)c2ccc(Cl)cc2OC)cc1	none (no result: Tau fil binding, PK Bst, ERK AVP inh, Hsp90 Hop PPI, Luciferase inh)
Cc1ccc2c(CC(=O)OCc3csc(C)n3)coc2c1	none
Cc1cc(NC(=O)CSc2nc3ccsc3c(=O)n2Cc2ccccn2)n[nH]1	none
Cc1noc(C)c1-c1nc(Nc2ccc(F)cc2)c2ccccc2n1	ALOX15 inhib 16µM (no result: PK Bst)
CC1Cc2ccccc2N1C(=O)c1cnsn1 (stereo not given)	ALOX15 inhib 4µM, Hsp90 Hop PPI inconclusive
CN(C)C(=O)c1ccc(-c2nccc(N(C)Cc3ccco3)n2)cc1	none (no result: PK Bst)
O=C(c1cccc(F)c1)N1CCC2(CC1)CN(Cc1ccccc1)C2	none (no result: PK Bst)
COc1ccc(-n2c(=O)c(-c3ccc(Cl)cc3)nc3cnc(N(C)C)nc32)cc1	none (no result: PK Bst)
CC(=O)N1CCC2(CC1)CCN(c1ccc(-c3ccccc3)cc1)CC2	Tau fil binding 13µM, ERK AVP inh inconclusive, Hsp90 Hop PPI inconclusive (no result: PK Bst)
CCOC(=O)c1oc2ccccc2c1CSc1nnnn1-c1ccc(C)cc1	ALOX15 inhib 1µM, Hsp90 Hop PPI inconclusive
COc1cccc(Cn2c(=O)c(-c3ccc(F)cc3)nc3cncnc32)c1	Tau fil binding inconclusive, ALOX15 inhib inconclusive, ERK AVP inh inconclusive (no result: PK Bst)
CC(=O)N1CCC[C@@]2(CCN(C(=O)Nc3ccccc3)C2)C1	none (no result: PK Bst)
O=C1OC(=O)c2c(Cl)c(Cl)c(Cl)c(Cl)c21	none (no result: PK Bst, Luciferase inh)
O=C(N1CCN(c2ccccc2)CC1)C12CC3CC(CC(C3)C1)C2	none
O=C1CC(c2cccs2)Sc2nc3ccccc3n21 (stereo not given)	Luciferase inh 16µM
O=C1c2ccccc2C(=O)C12Cc1ccccc1N1CCN(c3ccccc3)CC12 (stereo not given)	Tau fil binding 10µM
O=CCCCC=O	none (no result: PK Bst, Luciferase inh)
Cc1ccc(NC(=O)CSc2n[nH]c(-c3ccncc3)n2)cc1	none
Clc1ccc(-c2nnc(NC3=NCCCCC3)o2)cc1	PK Bst 6.4, Luciferase inh 2.5µM
COc1ccc(Cn2c(C3CC3)nc3ccc(NC(C)=O)cc3c2=O)cc1	Luciferase inh 20µM (no result: PK Bst)
O=C1c2ccccc2NC(c2ccccn2)N1c1ccc(Cl)cc1 (stereo not given)	none
COc1ccc(C2CC(=O)c3cnc(NC(=O)c4cccc(OC)c4)nc3C2)cc1 (stereo not given)	none
COc1cc2cc(C(c3nnnn3C3CCCC3)N3CCc4ccccc43)c(=O)[nH]c2cc1OC (stereo not given)	ALOX15 inhib 20µM, ERK AVP inh inconclusive, Hsp90 Hop PPI inconclusive
O=C(N/N=C\c1cccc(O)c1)c1ccncc1	none (no result: PK Bst)
Cn1c(=O)n(CCC(=O)O)c2ccccc21	none (no result: Tau fil binding, ALOX15 inhib, ERK AVP inh, Hsp90 Hop PPI)
CC(C)(C)n1ncc2c(=O)n(Cc3ccc(Cl)cc3Cl)cnc21	PK Bst 2.88, ERK AVP inh inconclusive
CC(=O)Nc1ccc(NC(=O)Cn2cnc3c(cnn3C(C)(C)C)c2=O)cc1	none
Cn1nnc(-c2ccc(OCc3ccccc3F)cc2)n1	Luciferase inh 25.1µM
COc1cccc(Cn2c(=O)c(-c3cccs3)nc3cnc(Nc4cccc(OC)c4)nc32)c1	Hsp90 Hop PPI 7.94µM (no result: PK Bst)
Cc1onc(-c2ccccc2)c1C(=O)Nc1nnc(COc2ccc(Cl)cc2)s1	ALOX15 inhib 7.9µM
CCOc1ccc2nc(N3CCC(C(=O)Nc4nnc(CC)s4)CC3)sc2c1	none (no result: PK Bst)
C[C@@]1(CO)[C@H](O)CC[C@]2(C)[C@@H]1CC[C@H]1C[C@H]3C[C@]12CC[C@]3(O)COC(=O)CN	none (no result: PK Bst)
CC(C)C(NC(=O)C(Cc1ccc(O)cc1)NC(=O)C(NC(=O)C(F)(F)F)C(C)C)C(=O)O (stereo not given)	none (no result: Tau fil binding, PK Bst, Hsp90 Hop PPI, Luciferase inh)
COc1cccc(Cn2c(=O)c(-c3cccc(F)c3)nc3cncnc32)c1	Tau fil binding 13µM, ERK AVP inh inconclusive (no result: PK Bst)
Cc1cc(=O)n2[nH]c(-c3ccc(F)cc3)nc2n1	Luciferase inh 13µM
COC(=O)c1[nH]c2ccc(C)cc2c1NC(=O)CN1CCN(c2ccc(F)cc2)CC1	none
Cn1c(=O)[nH]c(=O)c2[nH]c(N(Cc3ccccc3)Cc3ccccc3)nc21	ERK AVP inh 25µM
CC(=O)C1=C(C)N=c2s/c(=C/c3ccc4c(c3)OCO4)c(=O)n2C1c1ccc(N(C)C)cc1 (stereo not given)	Tau fil binding 4µM
CNc1ncncc1-c1c(C)noc1C	ALOX15 inhib inconclusive (no result: PK Bst)
CC(C)N(Cc1ccccc1)C(=O)COC(=O)c1ccc2c(c1)OCCO2	none
Cc1cc(C)cc(C(=N)c2ccccc2Cc2cccc3ccccc23)c1	none (no result: PK Bst)
O=c1c(-c2cc(F)cc(F)c2)nc2cnc(N3CCOCC3)nc2n1Cc1ccc(F)cc1	none (no result: PK Bst)
c1ccc(Nc2nc3ccccc3[nH]2)nc1	Luciferase inh 20µM
CN(C)C(=O)CSc1nnc2sc3ccccc3n12	none
N[C@@H](Cc1cc(-c2ccc(Cl)cc2Cl)cc(CP(=O)(O)O)c1O)C(=O)O	Tau fil binding 40µM, ALOX15 inhib 13µM, ERK AVP inh inconclusive (no result: PK Bst)
Cc1noc(C)c1-c1nc(N(C)C)c2ccccc2n1	ALOX15 inhib 16µM (no result: PK Bst)
Cc1cc(NCCN2CCOCC2)n2ncc(-c3ccc(Cl)cc3)c2n1	none
c1ccc(C2Nc3ccccc3-c3nc4ccccc4n32)nc1 (stereo not given)	PK Bst inconclusive, Luciferase inh 4µM (no result: Tau fil binding, ALOX15 inhib, ERK AVP inh, Hsp90 Hop PPI)
CCOC(=O)c1c(N)sc(C(=O)Nc2ccc3c(c2)OCO3)c1C	PK Bst 1, Luciferase inh 0.79µM
c1ccc2c(c1)NC1(CCCCC1)n1c-2nc2ccccc21	Luciferase inh 13µM
